Compounds with a hit are over-represented: about 6.7% of the library has one in this group of screens.
Pf Dd2 inh: blocks growth of Plasmodium falciparum Dd2 parasites. P. falciparum Dd2 growth, SYBR Green, 72 h; active compounds read low. activity change, % at 10 µM. hit rate 2.3% among 94,000. AID 1159554; in the data active = activity change below about -80%; inconclusive = no clear call, values can overlap the other calls
T cruzi growth-1: blocks T. cruzi growth in NIH3T3 culture. hit rate 5.9% among 77,000. T. cruzi beta-gal in NIH3T3, GalScreen luminescence, 90 h. inhibition, % at 8.34 µM;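 active = mean inhibition above about 93%, with at least 55% of replicates each passing it, limit read from the data, passing the limit was not always enough; inconclusive = only one of those two conditions holds; inactive = neither condition holds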
C diff HTS: inhibitors of Clostridium difficile growth; growth activity, negative = inhibition, % at 16 µg/mL (by protocol); hit rate 0.25% among 86,000; Clostridium difficile clinical isolate growth, OD600, 24 h; active compounds read low;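 active = mean growth activity at or below -80% and every replicate also at or below -80%; inconclusive = mean at or below -80% but some replicate above -80%; inactive = mean growth activity above -80%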;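 also: 0% = DMSO wells and -100% = levofloxacin 16 µg/mL wells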
T cruzi growth-2: Trypanosoma cruzi proliferation inhibition | shares compounds with T cruzi growth-1 | T. cruzi beta-gal in NIH3T3, GalScreen luminescence, 90 h | inhibition, % at 8.35 µM | hit rate 72% among 5,600 | AID 651739;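 active = mean replicate inhibition above about 95% and at least 55% of replicates individually reaching it, limit read from the data; inconclusive = only one of the two criteria is met; inactive = neither criterion is met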
T cruzi growth-3: blocks T. cruzi growth in NIH3T3 host cells; shares compounds with T cruzi growth-1; T. cruzi beta-gal in NIH3T3, GalScreen luminescence, 90 h; inhibition, % at 2.09 µM; hit rate 21% among 5,600; AID 651740;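 active = mean inhibition above about 95%, with at least 55% of replicates also reaching it, limit read from the data; inconclusive = meets just one of the two conditions; inactive = meets neither condition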;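 also: plate controls were neutral control median for no effect and positive control median for full effect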
3T3 cytotox: cytotoxicity in mouse NIH/3T3 fibroblasts. shares compounds with T cruzi growth-1. cytotoxicity (signal decrease), % at 8.35 µM. hit rate 14% among 5,600. NIH/3T3 viability, CellTiter-Glo ATP luminescence, 90 h;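 active = mean signal decrease across replicates above about 35% based on untreated-well scatter, with enough replicates individually passing, limit read from the data; inconclusive = no rule stated though some were filed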;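 also: 0% = median of neutral control wells and 100% = median of positive control wells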
NIH3T3 tox 2: cytotoxicity in mouse NIH/3T3 fibroblasts. hit rate 56% among 5,600. NIH/3T3 viability, CellTiter-Glo ATP luminescence, 90 h. shares compounds with T cruzi growth-1. inhibition, % at 24.9 µM;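 active = mean loss of cell viability signal at or above a set limit, and enough replicates individually reaching it; inconclusive = meets only the mean limit or only the replicate share; inactive = meets neither condition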;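 also: 0% = median of neutral control wells and 100% = median of positive control wells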
Numbers without * were called inactive; ? = inconclusive; / = no result shown.

SMILES	Pf Dd2 inh	T cruzi growth-1	C diff HTS	T cruzi growth-2	T cruzi growth-3	3T3 cytotox	NIH3T3 tox 2
COc1ccc(CNC(=O)C[C@@H]2C[C@@H]3c4cc(NS(C)(=O)=O)ccc4O[C@@H]3[C@H](CO)O2)cc1	15.4	4.0	1.6	/	/	/	/
Cc1ccccc1S(=O)(=O)N[C@H]1CC[C@@H](CCn2cc(-c3ccccc3)nn2)O[C@H]1CO	-31.6	35.9	-6.6	/	/	/	/
CN1c2ccc(Br)cc2[C@H]2[C@H](CCN2C(=O)Nc2ccc(F)cc2)[C@H]1CO	-51.8	72.5	2.0	/	/	/	/
COc1cccc(C(=O)Nc2ccc3c(c2)OC[C@@H](C)N(CC2CC2)C[C@H](C)[C@@H](OC)CN(C)C3=O)c1	-13.5	15.2	-7.1	/	/	/	/
C[C@H]1CN([C@@H](C)CO)C(=O)Cc2cc(NS(=O)(=O)c3ccc(Cl)cc3)ccc2O[C@@H]1CN(C)Cc1ccc(-c2ccccc2)cc1	-26.7	98.9*	/	104.6*	53.4	6.4	106.5*
C[C@H]1CN([C@@H](C)CO)C(=O)c2cc(C#Cc3ccccn3)cnc2O[C@@H]1CN(C)Cc1ccncc1	-9.1	65.2	-1.2	/	/	/	/
COc1ccc(-c2ccc([C@H]3[C@@H](CO)N4CCCCN(C(=O)c5ccc(F)cc5)C[C@H]34)cc2)cc1	-43.7	94.5	-3.0	/	/	/	/
CC(=O)N1CCCCN2[C@H](CO)[C@H](c3ccc(-c4ccccc4)cc3)[C@H]2C1	-23.7	60.8	-14.1	/	/	/	/
COc1ccc(OC(=O)N(C)C[C@H]2OCc3cn(nn3)CCCC(=O)N([C@@H](C)CO)C[C@H]2C)cc1	0.2	-28.2	1.2	/	/	/	/
C[C@@H]1CN([C@@H](C)CO)S(=O)(=O)c2ccc(C#CCN(C)C)cc2O[C@@H]1CN(C)Cc1cccnc1	5.1	?	2.8	99.4*	62.0	27.8	47.9*
Cc1ccccc1S(=O)(=O)N1CC[C@@H]2[C@@H](CO)N(C)c3ccc(-c4ccccc4)cc3[C@@H]21	-1.5	?	6.2	111.2*	107.9*	22.7	103.9*
Cc1ccc(S(=O)(=O)N(C)C[C@@H]2OCCCC[C@@H](C)Oc3ccc(NC(=O)Nc4ccc(F)cc4)cc3C(=O)N([C@H](C)CO)C[C@H]2C)cc1	-78.5	113.8*	/	108.9*	108.7*	-2.9	24.0
Cc1ccc(S(=O)(=O)Nc2cccc3c2O[C@H](CN(C)S(=O)(=O)c2cccs2)[C@H](C)CN([C@@H](C)CO)C3=O)cc1	-26.6	/	7.2	/	/	/	/
Cc1ccc(-c2ccc3c(c2)O[C@@H](CN(C)C(=O)Nc2ccccc2)[C@@H](C)CN([C@@H](C)CO)S3(=O)=O)cc1	-43.4	/	7.0	/	/	/	/
COc1ccc(CN(C)C[C@@H]2OCCCC[C@@H](C)Oc3ccc(NC(=O)Nc4ccc(C(F)(F)F)cc4)cc3C(=O)N([C@H](C)CO)C[C@@H]2C)cc1	37.2	?	0.5	97.2*	108.1*	6.8	29.0*
C/C=C/c1cnc2c(c1)C(=O)N([C@@H](C)CO)C[C@H](C)[C@H](CN(C)Cc1ccc3c(c1)OCO3)O2	-2.6	/	-1.8	/	/	/	/
CN1CCN(C(=O)C[C@H]2CC[C@@H]3[C@H](COC[C@H](O)CN3C(=O)C3CCOCC3)O2)CC1	24.0	35.4	-2.0	/	/	/	/
N#C[C@@H]1[C@@H](c2ccccc2)[C@@H](CO)N1S(=O)(=O)c1ccc(-c2ccccc2)cc1	48.2	102.8*	17.8	100.4*	25.7	17.5	20.3
C[C@@H]1CN([C@H](C)CO)C(=O)c2cc(-c3ccncc3)cnc2O[C@@H]1CN(C)C(=O)c1cccc(F)c1	20.8	7.9	1.5	/	/	/	/
CC=Cc1ccc2n(c1=O)C[C@@H]1[C@@H](CO)[C@H](C(=O)NCC3CC3)N(CCC)[C@H]21 (mixture of isomers)	14.1	/	2.1	/	/	/	/
C/C=C/c1cnc2c(c1)C(=O)N([C@H](C)CO)C[C@@H](C)[C@H](CN(C)C(=O)Nc1ccccc1F)O2	10.8	3.6	-0.9	/	/	/	/
COCCNC(=O)C[C@@H]1CC[C@H]2[C@H](COc3ccc(NC(C)=O)cc3C(=O)N2C)O1	3.0	39.9	-1.0	/	/	/	/
C[C@@H]1CCCCO[C@@H](CN(C)Cc2ccc(C(F)(F)F)cc2)[C@@H](C)CN([C@@H](C)CO)C(=O)c2cc(NC(=O)Nc3ccc(C(F)(F)F)cc3)ccc2O1	-24.3	87.5	6.9	/	/	/	/
C[C@H]1CN([C@@H](C)CO)C(=O)c2cccc(NC(=O)CCCCCC(=O)Nc3ccccc3N)c2O[C@@H]1CN(C)CC1CC1	-77.9	/	-16.8	/	/	/	/
C[C@@H]1CCCCO[C@H](CN(C)CC2CCCCC2)[C@@H](C)CN([C@H](C)CO)C(=O)c2cc(NC(=O)Nc3ccccc3)ccc2O1	-58.3	109.2*	10.1	111.5*	91.0	4.0	94.6*
SMILES	Pf Dd2 inh	T cruzi growth-1	C diff HTS	T cruzi growth-2	T cruzi growth-3	3T3 cytotox	NIH3T3 tox 2
C[C@@H]1CN([C@H](C)CO)C(=O)c2cccc(NC(=O)CCCCCC(=O)Nc3ccccc3N)c2O[C@@H]1CN(C)CC1CC1	-45.2	/	7.4	/	/	/	/
C[C@H]1CN([C@@H](C)CO)C(=O)Cc2cc(NC(=O)Cc3cn(C)c4ccccc34)ccc2O[C@H]1CN(C)Cc1ccc(C(=O)Nc2ccccc2N)cc1	-73.4	101.7*	-1.9	96.2*	56.8	23.9	63.4*
CCCN(C)C[C@H]1OCCCC[C@H](C)Oc2ccc(NS(=O)(=O)c3ccc(Cl)cc3)cc2C(=O)N([C@H](C)CO)C[C@H]1C	-27.8	78.6	2.4	/	/	/	/
C[C@@H]1CN([C@@H](C)CO)C(=O)c2cc(NS(=O)(=O)c3ccc(Cl)cc3)ccc2O[C@H]1CN(C)CC1CC1	-4.2	?	3.9	1.2	19.9	8.3	30.7*
Cc1ccc(-c2ccc3c(c2)O[C@@H](CN(C)Cc2ccccn2)[C@H](C)CN([C@H](C)CO)S3(=O)=O)cc1	-52.2	92.9	1.8	/	/	/	/
CO[C@@H]1CN(C)C(=O)c2cc(NC(=O)C3CC3)ccc2OC[C@@H](C)N(Cc2cc(F)ccc2F)C[C@@H]1C	-64.3	80.1	/	/	/	/	/
O=C(NCCc1ccccc1)[C@@H]1[C@@H](CO)[C@@H]2Cn3c(cccc3=O)[C@H]1N2C(=O)C1CC1	/	21.4	-2.2	/	/	/	/
CC(=O)NC[C@H]1[C@@H](c2ccc(C3=CCCC3)cc2)[C@@H](CO)N1C(=O)C1CC1	-0.4	/	-6.3	/	/	/	/
C[C@H]1CN([C@@H](C)CO)C(=O)c2cccc(NC(=O)C3CCCCC3)c2O[C@H]1CN(C)Cc1ccc(-c2ccccc2)cc1	-23.2	-77.3	14.9	/	/	/	/
C/C=C/c1cnc2c(c1)C(=O)N([C@@H](C)CO)C[C@H](C)[C@H](CN(C)S(=O)(=O)c1ccccc1)O2	-3.6	19.2	6.1	/	/	/	/
C[C@@H]1CCCCO[C@H](CN(C)Cc2ccccc2)[C@@H](C)CN([C@H](C)CO)C(=O)c2cc(NC(=O)c3ccccc3)ccc2O1	7.8	24.6	2.4	/	/	/	/
CN1c2ccc(-c3cccc(C#N)c3)cc2[C@@H]2[C@@H](CCN2C(=O)Cc2ccccn2)[C@@H]1CO	-49.8	105.7*	-19.9	101.7*	50.8	-10.8	36.3*
C[C@@H]1CN([C@@H](C)CO)C(=O)c2cc(/C=C/c3ccccc3)cnc2O[C@H]1CN(C)Cc1ccc2c(c1)OCO2	-65.7	110.6*	21.8	101.1*	108.1*	58.5*	102.3*

Compound activity as filed in PubChem BioAssay.
